Holding throughout (assay): DAPPL (digital affinity profiling via proximity ligation, sequencing); 10 mM Tris-HCl pH 7.5, 50 mM NaCl, 1 mM DTT, 4% glycerol, room temperature, 30 min; GST-TFs on glutathione beads, 16-mer random dsDNA library, 0.1% formaldehyde crosslink after washing; high values mean tight binding
Common to all, as to settings: protein: recombinant; tags: N-terminal GST; dsDNA, one strand shown

One test deals with T1, ELK1 (Homo sapiens, UniProt P19419 1-428).
T1 sequence: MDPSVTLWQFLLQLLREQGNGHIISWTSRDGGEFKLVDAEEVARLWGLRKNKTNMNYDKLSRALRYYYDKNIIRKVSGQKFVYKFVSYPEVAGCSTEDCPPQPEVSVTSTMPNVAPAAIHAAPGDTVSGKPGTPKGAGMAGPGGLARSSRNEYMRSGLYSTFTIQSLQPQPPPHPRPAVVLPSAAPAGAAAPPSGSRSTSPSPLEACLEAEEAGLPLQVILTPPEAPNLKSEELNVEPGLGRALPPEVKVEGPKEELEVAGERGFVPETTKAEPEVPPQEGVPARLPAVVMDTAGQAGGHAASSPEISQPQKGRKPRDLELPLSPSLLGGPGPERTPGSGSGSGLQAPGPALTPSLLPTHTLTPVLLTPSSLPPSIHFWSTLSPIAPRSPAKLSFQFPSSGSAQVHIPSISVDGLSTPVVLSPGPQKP
In a few lines: (§1)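 GST fusions of human transcription factors were expressed in yeast and captured with glutathione beads. Once given DNA barcodes and pooled alongside a tag-only sample, they were incubated for 30 min at room temperature with 200 nmole of a random double-stranded 16-mer DNA library in Tris/NaCl/DTT/glycerol buffer, then washed, crosslinked (0.1% formaldehyde), proximity-ligated, PCR-amplified and sequenced on an Illumina NextSeq500. The binding signal of each hexamer is its read frequency for a factor divided by its frequency for the tag-only sample.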

A further test has as its target T2, GABPA (Homo sapiens, UniProt Q06546 1-454).
T2 sequence: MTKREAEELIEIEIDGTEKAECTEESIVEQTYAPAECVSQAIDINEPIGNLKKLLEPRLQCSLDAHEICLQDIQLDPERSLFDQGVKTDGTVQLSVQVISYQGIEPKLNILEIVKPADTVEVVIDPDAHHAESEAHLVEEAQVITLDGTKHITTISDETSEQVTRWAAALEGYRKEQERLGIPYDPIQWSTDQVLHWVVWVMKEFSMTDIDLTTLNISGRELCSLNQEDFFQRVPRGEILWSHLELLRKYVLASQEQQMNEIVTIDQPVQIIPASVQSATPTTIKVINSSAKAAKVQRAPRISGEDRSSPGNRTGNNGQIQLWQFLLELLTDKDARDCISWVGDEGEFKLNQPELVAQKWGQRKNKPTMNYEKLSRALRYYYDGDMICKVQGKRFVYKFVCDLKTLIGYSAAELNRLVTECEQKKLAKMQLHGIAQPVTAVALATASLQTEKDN
In a few lines:
as §1

The target of the next test is T3, ERG (Homo sapiens, UniProt P11308 1-479).
T3 sequence: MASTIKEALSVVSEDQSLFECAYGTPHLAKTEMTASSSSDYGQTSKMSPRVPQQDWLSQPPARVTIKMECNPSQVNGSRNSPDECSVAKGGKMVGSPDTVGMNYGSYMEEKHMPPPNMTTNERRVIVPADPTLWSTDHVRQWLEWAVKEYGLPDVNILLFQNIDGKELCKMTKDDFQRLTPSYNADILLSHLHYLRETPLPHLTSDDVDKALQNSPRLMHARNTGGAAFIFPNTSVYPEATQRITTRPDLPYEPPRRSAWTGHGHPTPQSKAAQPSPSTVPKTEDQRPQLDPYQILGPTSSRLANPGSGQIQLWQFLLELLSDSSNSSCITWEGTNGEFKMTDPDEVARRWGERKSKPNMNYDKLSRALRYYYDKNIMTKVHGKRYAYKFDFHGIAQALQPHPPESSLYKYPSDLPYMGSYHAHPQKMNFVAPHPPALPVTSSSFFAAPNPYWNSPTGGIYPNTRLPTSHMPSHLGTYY
The method in brief:
as §1

The target in the next test is ELF1 (Homo sapiens, UniProt P32519 1-619). The method in brief:
as §1

The next test deals with T4, EHF (Homo sapiens, UniProt Q9NZC4 1-300).
T4 sequence: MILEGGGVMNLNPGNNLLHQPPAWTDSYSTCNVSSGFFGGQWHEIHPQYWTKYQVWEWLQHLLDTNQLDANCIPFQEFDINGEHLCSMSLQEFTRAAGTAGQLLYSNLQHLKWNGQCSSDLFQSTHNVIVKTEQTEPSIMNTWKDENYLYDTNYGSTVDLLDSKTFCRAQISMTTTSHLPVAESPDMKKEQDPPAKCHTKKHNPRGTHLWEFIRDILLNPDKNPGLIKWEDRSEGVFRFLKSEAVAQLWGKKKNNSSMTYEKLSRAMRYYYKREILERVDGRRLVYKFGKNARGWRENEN
The method in brief:
as §1

The target in another test is SPIB (Homo sapiens, UniProt Q01892 1-262). The method in brief:
as §1

The target in a further test is T5, FEV (Homo sapiens, UniProt Q99581 1-238).
T5 sequence: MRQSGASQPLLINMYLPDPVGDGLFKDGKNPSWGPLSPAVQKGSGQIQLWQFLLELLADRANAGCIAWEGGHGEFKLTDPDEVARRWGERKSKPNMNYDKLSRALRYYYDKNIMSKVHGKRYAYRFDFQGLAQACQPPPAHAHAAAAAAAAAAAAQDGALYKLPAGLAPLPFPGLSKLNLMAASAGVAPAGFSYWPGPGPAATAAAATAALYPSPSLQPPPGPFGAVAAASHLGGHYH
The method in brief:
as §1

The target in the next test is ETV5 (Homo sapiens, UniProt P41161 1-510). In a few lines: as §1
Another test addresses ELF4 (Homo sapiens, UniProt Q99607 1-663). The method in brief: as §1
The next test deals with T6, ELK4 (Homo sapiens, UniProt P28324-2 1-405).
T6 sequence: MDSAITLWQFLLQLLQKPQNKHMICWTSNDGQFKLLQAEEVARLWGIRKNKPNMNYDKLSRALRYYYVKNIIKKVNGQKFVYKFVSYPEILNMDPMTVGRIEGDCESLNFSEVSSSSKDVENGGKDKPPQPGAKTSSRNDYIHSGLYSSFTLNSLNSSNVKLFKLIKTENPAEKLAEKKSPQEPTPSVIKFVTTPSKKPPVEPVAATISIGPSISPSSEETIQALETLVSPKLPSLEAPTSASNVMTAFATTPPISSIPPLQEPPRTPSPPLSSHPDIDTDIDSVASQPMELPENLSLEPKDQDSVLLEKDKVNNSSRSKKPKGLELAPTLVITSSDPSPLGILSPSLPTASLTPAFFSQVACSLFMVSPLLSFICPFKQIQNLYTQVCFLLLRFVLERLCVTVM
In a few lines: as §1

A further test addresses T7, ELF3 (Homo sapiens, UniProt P78545 1-371).
T7 sequence: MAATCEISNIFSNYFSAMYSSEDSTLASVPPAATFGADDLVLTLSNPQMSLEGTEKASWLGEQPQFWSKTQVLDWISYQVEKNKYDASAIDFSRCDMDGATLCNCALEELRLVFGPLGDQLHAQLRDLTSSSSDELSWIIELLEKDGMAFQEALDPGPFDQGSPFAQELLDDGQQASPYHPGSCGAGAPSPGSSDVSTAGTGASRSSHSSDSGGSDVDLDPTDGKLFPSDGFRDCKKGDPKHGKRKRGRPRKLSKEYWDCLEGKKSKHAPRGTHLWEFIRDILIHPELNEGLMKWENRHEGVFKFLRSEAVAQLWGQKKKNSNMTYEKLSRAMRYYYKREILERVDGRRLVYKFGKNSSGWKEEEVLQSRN
In a few lines:
as §1

A further test has as its target ETV1 (Homo sapiens, UniProt P50549 1-477). In a few lines: as §1
The next test deals with T8, ERF (Homo sapiens, UniProt P50548 1-548).
T8 sequence: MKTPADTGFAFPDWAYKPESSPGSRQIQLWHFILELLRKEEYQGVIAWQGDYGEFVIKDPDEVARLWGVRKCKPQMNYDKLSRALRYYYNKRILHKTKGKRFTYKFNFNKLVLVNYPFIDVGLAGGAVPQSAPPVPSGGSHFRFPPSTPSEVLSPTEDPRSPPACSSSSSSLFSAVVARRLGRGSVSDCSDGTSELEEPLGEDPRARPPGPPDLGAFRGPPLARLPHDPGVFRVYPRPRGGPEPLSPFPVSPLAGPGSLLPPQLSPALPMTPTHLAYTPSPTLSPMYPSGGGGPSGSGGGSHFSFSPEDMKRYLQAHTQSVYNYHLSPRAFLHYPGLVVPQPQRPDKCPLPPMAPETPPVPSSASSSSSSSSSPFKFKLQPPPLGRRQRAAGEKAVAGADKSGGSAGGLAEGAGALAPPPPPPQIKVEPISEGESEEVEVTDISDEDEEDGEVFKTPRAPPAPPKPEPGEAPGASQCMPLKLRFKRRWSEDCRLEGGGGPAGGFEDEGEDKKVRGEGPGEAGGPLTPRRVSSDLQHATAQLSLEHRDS
In a few lines:
as §1

For a further test, the target named is T9, ETV3L (Homo sapiens, UniProt Q6ZN32 1-361).
T9 sequence: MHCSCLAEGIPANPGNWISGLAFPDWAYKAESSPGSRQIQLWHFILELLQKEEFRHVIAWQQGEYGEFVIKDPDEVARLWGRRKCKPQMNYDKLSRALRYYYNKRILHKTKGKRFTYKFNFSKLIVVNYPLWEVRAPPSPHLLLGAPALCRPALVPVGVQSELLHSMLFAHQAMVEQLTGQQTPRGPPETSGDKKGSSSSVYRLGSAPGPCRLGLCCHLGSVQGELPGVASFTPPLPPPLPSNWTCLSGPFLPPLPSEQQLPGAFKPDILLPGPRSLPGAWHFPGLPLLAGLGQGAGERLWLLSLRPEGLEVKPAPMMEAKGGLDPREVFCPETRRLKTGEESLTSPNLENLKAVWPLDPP
The method in brief:
as §1

The next test deals with T10, ETS2 (Homo sapiens, UniProt P15036 1-469).
T10 sequence: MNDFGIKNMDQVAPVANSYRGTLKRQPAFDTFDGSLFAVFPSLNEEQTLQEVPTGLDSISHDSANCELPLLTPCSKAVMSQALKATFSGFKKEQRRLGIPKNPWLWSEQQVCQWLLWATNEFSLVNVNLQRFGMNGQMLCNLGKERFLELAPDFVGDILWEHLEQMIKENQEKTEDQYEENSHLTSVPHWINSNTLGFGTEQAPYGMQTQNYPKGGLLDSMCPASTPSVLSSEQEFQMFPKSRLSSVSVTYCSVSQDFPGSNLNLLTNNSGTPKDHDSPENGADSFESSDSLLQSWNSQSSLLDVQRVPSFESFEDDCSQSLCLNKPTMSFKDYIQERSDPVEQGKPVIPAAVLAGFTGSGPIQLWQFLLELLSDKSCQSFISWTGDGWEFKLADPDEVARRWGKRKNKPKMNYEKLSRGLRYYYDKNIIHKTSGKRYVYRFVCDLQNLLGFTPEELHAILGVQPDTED
In a few lines: as §1

A further test concerns the target T11, SPDEF (Homo sapiens, UniProt O95238 1-335).
T11 sequence: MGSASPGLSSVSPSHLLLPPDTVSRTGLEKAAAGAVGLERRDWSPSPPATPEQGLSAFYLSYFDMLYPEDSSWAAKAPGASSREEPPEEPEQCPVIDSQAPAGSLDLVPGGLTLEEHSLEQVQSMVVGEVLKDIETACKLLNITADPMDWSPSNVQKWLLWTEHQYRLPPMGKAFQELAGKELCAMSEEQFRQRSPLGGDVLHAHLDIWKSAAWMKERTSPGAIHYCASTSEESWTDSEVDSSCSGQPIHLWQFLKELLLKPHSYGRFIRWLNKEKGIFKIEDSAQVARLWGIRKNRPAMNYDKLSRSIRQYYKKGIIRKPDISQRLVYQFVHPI
In a few lines: as §1

For another test, the target named is T12, ETV7 (Homo sapiens, UniProt Q9Y603 1-341).
T12 sequence: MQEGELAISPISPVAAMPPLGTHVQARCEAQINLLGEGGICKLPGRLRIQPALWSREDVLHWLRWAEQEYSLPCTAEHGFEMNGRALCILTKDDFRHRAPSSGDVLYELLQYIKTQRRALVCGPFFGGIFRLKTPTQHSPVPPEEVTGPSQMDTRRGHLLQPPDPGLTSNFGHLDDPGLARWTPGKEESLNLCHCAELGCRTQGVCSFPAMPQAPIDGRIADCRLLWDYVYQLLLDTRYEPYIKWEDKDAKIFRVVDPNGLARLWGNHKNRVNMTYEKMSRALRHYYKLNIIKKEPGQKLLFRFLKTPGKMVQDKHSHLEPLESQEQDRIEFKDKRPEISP
The method in brief: as §1

A further test addresses T13, ETV3 (Homo sapiens, UniProt P41162-2 1-143).
T13 sequence: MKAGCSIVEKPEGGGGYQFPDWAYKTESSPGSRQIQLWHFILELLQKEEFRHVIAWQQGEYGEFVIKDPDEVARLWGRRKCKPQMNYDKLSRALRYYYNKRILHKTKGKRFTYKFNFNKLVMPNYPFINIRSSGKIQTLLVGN
In a few lines:
as §1

A further test concerns the target ETV6 (Homo sapiens, UniProt P41212 1-452). In a few lines:
as §1

ETV5, sequence (P41161 whole entry): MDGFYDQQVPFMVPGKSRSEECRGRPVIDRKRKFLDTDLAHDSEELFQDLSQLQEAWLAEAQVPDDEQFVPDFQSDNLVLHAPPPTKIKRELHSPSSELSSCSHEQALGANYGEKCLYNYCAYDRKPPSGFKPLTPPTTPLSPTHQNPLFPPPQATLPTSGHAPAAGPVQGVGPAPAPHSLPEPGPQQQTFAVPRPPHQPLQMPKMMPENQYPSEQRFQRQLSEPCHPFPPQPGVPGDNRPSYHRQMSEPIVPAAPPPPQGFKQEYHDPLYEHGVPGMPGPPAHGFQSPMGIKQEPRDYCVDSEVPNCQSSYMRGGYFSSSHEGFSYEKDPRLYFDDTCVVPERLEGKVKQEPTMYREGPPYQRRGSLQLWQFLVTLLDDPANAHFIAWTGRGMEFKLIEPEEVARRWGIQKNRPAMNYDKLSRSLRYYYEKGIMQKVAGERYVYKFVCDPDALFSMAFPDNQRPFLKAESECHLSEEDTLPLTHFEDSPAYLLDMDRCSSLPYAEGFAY
ETV6, sequence (P41212 whole entry): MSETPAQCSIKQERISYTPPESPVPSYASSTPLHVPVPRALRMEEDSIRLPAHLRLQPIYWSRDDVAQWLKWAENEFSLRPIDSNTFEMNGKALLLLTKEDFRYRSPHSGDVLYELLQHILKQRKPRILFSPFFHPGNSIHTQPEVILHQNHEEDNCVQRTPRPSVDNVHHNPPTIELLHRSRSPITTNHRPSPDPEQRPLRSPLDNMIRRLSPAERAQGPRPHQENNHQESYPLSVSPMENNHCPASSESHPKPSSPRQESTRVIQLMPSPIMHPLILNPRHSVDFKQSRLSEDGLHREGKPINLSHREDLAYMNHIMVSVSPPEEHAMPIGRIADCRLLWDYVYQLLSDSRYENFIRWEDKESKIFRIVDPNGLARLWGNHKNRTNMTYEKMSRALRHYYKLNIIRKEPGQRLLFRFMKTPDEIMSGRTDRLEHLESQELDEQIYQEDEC
ELF1, sequence (P32519 whole entry): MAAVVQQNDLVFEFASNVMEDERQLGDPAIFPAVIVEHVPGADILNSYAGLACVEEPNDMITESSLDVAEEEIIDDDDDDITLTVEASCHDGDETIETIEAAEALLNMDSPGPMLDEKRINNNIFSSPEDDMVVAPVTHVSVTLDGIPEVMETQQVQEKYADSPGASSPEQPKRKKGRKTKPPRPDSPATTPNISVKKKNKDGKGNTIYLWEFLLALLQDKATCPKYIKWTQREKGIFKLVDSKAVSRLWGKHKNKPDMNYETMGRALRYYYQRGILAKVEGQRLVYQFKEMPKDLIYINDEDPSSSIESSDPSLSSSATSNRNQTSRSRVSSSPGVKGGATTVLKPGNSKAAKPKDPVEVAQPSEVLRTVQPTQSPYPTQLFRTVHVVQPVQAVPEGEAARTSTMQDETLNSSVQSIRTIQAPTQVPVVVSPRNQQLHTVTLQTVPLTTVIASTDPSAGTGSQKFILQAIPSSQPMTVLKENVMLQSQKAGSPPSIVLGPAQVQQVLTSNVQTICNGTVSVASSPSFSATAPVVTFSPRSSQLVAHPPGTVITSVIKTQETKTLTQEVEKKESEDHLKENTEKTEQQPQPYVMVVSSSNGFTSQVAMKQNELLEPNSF
ETV1, sequence (P50549 whole entry): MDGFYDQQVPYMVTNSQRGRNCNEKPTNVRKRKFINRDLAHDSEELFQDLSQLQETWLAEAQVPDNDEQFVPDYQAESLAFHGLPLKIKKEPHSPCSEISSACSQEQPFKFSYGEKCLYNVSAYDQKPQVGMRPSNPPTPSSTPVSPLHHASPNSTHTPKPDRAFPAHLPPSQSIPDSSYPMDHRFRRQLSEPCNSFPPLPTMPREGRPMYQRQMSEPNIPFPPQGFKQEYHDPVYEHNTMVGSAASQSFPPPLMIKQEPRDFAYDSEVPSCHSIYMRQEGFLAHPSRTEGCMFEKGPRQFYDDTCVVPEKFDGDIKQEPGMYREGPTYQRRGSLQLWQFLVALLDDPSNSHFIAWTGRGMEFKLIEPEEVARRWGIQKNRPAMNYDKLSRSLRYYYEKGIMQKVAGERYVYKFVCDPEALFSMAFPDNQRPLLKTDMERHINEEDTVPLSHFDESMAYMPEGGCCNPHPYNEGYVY
ELF4, sequence (Q99607 whole entry): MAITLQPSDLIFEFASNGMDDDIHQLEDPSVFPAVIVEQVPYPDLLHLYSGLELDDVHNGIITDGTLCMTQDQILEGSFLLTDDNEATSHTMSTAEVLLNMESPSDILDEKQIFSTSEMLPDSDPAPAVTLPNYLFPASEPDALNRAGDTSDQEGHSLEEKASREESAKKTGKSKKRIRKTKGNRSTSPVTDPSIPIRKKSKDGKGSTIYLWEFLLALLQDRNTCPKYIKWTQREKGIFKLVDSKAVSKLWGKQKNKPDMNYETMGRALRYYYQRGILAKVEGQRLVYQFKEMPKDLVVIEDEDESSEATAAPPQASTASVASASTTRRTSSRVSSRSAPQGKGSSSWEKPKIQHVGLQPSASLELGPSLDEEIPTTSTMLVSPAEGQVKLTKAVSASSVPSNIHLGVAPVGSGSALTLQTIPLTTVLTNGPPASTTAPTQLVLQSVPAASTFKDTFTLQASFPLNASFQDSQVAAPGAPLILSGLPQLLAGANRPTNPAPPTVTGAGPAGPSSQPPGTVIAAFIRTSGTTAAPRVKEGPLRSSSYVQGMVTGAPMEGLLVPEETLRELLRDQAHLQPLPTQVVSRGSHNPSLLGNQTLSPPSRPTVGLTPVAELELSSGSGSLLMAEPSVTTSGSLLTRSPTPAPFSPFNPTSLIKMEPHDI
SPIB, sequence (Q01892 whole entry): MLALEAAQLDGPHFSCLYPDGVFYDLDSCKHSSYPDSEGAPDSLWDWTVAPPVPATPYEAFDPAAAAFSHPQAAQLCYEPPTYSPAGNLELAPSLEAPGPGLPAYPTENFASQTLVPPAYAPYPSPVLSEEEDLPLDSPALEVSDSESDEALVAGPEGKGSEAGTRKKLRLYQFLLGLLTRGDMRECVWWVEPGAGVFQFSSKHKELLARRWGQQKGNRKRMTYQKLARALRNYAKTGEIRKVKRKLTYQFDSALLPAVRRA

Turning to GGCTAC, the binding signal in the test with ELK1 was 1.12 fold enrichment (6-mer frequency, TF over GST control); with GABPA, 1.18 fold enrichment (6-mer frequency, TF over GST control); with ERG, 1.09 fold enrichment (6-mer frequency, TF over GST control); with ELF1, 1.26 fold enrichment (6-mer frequency, TF over GST control); with EHF, 1.07 fold enrichment (6-mer frequency, TF over GST control); in the test with SPIB, 1.16 fold enrichment (6-mer frequency, TF over GST control). In addition, the binding signal was 1.1 fold enrichment (6-mer frequency, TF over GST control) in the test with FEV; 1.22 fold enrichment (6-mer frequency, TF over GST control) in the test with ETV5; 1.17 fold enrichment (6-mer frequency, TF over GST control) with ELF4; 1.1 fold enrichment (6-mer frequency, TF over GST control) in the test with ELK4; 1.18 fold enrichment (6-mer frequency, TF over GST control) with ELF3; 1.12 fold enrichment (6-mer frequency, TF over GST control) in the test with ETV1. The binding signal is 1.12 fold enrichment (6-mer frequency, TF over GST control) with ERF; 1.16 fold enrichment (6-mer frequency, TF over GST control) with ETV3L; 1.2 fold enrichment (6-mer frequency, TF over GST control) with ETS2; 1.22 fold enrichment (6-mer frequency, TF over GST control) with SPDEF; 1.26 fold enrichment (6-mer frequency, TF over GST control) in the test with ETV7; 1.07 fold enrichment (6-mer frequency, TF over GST control) with ETV3. The binding signal in the test with ETV6 was 1.2 fold enrichment (6-mer frequency, TF over GST control).

Source of the values: paper PMC7862700, “An all-to-all approach to the identification of sequence-specific readers for epigenetic DNA modifications on cytosine”.
